Experimental data as given in PubChem BioAssay.
Several values for one entry are separate records, joined by “and”; a condition that tells them apart may be missing. Equal values may be shown once. Values without a mark were called inactive. The rule behind the calls is not given here.

Target: Pantothenate synthetase (Mycobacterium tuberculosis (strain ATCC 25618 / H37Rv)) (UniProt P9WIL5)
Assay: Coupled enzyme confirmation of inhibitors against recombinant Mtb PanC (AID 375);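 note: 0% = full reaction with vehicle and 100% = no enzyme background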
Settings: coupled enzyme assay; at 10 µM, stronger effect = higher value

Sequence of Pantothenate synthetase (Mycobacterium tuberculosis (strain ATCC 25618 / H37Rv)) (P9WIL5 whole entry, looked up): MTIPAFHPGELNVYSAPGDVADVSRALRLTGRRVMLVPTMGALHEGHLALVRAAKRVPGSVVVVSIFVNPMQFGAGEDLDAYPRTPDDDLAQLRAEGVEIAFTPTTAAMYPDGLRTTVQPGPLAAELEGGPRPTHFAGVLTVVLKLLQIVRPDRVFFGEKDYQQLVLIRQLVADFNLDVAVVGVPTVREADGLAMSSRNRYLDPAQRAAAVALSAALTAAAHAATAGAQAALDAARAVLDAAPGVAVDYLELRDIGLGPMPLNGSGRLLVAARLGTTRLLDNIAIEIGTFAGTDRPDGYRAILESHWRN

Structure (SMILES) | inhibition
CN(C)C(=O)Oc1cccc([N+](C)(C)C)c1 | 9% and 0%
COC(=O)CNc1nc(C2CC2)nc2c1nnn2Cc1ccccc1Cl | 6%
Cc1cc(C(=O)NCCCc2ccccc2)no1 | 10%
CC(C)(C)NC(=O)Cn1nnnc1-c1nonc1N | 4%
C=CCN1C(=O)C2(c3ccccc31)C1CCCC=C1C(C#N)=C(N)C2(C#N)C#N (stereo not drawn) | 0%
C[C@H](CS)C(=O)N1CCC[C@H]1C(=O)O | 2%
Cc1nn(C)cc1C1C2=C(CC(C)(C)CC2=O)OC2=C1C(=O)CC(C)(C)C2 | 0%
COc1ccc(CNc2oc(COc3ccccc3Cl)nc2C#N)cc1 | 0%
COc1ccc(N(CC(=O)N2CCCCC2)S(=O)(=O)c2ccccc2)c(OC)c1 | 0%
CN(C)c1ccc(/C(=N\O)c2ccccc2)cc1 | 0%
CCOC(=O)Cc1nnc(NC(=O)c2ccccc2OCC)s1 | 0%
CCN(CC)CCN1C(=O)C(O)=C(C(=O)c2cccs2)C1c1ccccn1 (stereo not drawn) | 0%
COc1ccc(Cc2nc(-c3ccc(Br)cc3)no2)cc1 | 7%
CCN(CC)C(=O)CSc1nnc(-c2cc(OC)cc(OC)c2)o1 | 0%
O=C(NC1CCCCCC1)c1c(F)c(F)c(F)c(F)c1F | 4%
CC(=O)Nc1c(O)n(C)c2ccccc12 | 2%
Cc1cccc(OCC(=O)N(Cc2cccs2)C2CCS(=O)(=O)C2)c1C (stereo not drawn) | 3%
C=CCn1c(COc2ccc(Cl)cc2)nnc1SCC(=O)N1CC(=O)Nc2ccccc21 | 0%
